TRPV1 agonist = human TRPV1 agonism. hit rate 0.19% among 320,000. TRPV1-expressing cells, Fluo-8 calcium influx, agonist mode. AID 540275. activation, % at 8.33 µM. Q8NER1; in the data active = activation above about 80%; inconclusive = between about 30% and that limit
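Cells expressing TRPV1 were dye-loaded with Fluo-8 and read kinetically: 10 s baseline, 3 min after compound (agonist portion), then 2 min after EC20 capsaicin (allosteric enhancer portion). Calcium-bound dye fluorescence at 480/520 nm.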
RORgamma inh = ROR gamma (mouse) transcription inhibition; P51450; Drosophila S2 Gal4-RORgamma UAS-luciferase reporter, 20 h; Potency, µM (series often up to 53.6 µM), most hits filed as inhibitors; hit rate 5.4% among 310,000; note: nearly all actives have a fitted effect of over 60% in size
Target sequence (P51450 whole entry, looked up, the tested form may be a part): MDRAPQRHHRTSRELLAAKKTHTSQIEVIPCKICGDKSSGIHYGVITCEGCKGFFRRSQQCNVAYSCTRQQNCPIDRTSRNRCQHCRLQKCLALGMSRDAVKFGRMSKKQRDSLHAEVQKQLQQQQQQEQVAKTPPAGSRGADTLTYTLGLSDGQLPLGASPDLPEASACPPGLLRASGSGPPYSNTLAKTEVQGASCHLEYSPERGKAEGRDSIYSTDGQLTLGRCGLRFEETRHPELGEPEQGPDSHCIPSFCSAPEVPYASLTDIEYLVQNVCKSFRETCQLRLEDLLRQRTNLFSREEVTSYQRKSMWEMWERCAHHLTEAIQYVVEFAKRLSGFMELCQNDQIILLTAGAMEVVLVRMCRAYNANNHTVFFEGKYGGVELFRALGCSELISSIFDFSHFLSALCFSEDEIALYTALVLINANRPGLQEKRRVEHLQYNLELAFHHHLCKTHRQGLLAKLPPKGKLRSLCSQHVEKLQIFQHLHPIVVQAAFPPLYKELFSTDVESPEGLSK
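Read-out: Photinus luciferase luminescence; inhibitors lower reporter signal. Insect Schneider cells with Gal4-ROR gamma fusion under metallothionein promoter, UAS reporter; 700 uM final copper sulfate induction, 20 hr, ambient temperature.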
TRPV1 potentiator = human TRPV1 potentiation | TRPV1-expressing cells, Fluo-8 calcium influx, capsaicin EC20 potentiation | AID 540277 | hit rate 0.02% among 320,000 | potentiation, % at 8.33 µM; in the data active = potentiation above about 80%; inconclusive = between about 30% and that limit
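Fluo-8 calcium influx in TRPV1-expressing cells, kinetic read (ex 480/em 520 nm). Compound added and read 3 min for agonist activity, followed by capsaicin at EC20 final and 2 min further read for enhancement.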
VP16 counter = counter-screen for ROR gamma inhibitors: Gal4-VP16 reporter. Potency, µM (top dose mostly 53.6 µM), actives largely listed as inhibitors. AID 2546. hit rate 3.5% among 310,000. Drosophila S2 Gal4-VP16 UAS-luciferase, luminescence, 20 h;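 note: Gal4-VP16 expression switched on by copper sulfate through the metallothionein promoter; nearly all actives have a fitted effect of over 50% in size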
uPA surface inh = inhibitors of cell surface uPA generation. cell surface uPA generation assay, qHTS. Potency, µM (series often up to 38.3 µM), most hits filed as inhibitors. hit rate 0.31% among 330,000. AID 540303; active = well fitted inhibition curve with a large enough effect; inconclusive = small, poorly fitted or top-dose-only effect; inactive = no such curve, though single readings can be large or run the other way; tested in mouse RAW 264.7 cells; note: nearly all actives have a fitted effect of over 55% in size
A number is an active result; 0 = inactive; ? = inconclusive; - = no result given; [ ] = dose if it differs, or a comment. The list is not random: actives were taken first. Their share in the collection is about 5.8%. Unless noted, calls come from the whole dose curve; as a rule, active = well fitted curve in the direction sought with a large enough effect; inconclusive = small, poorly fitted or top-dose-only effect, or another doubt; inactive = no such curve, though single readings can be large; an effect the other way counts as inactive or inconclusive.

SMILES	TRPV1 agonist	RORgamma inh	TRPV1 potentiator	VP16 counter	uPA surface inh
O=C1C2CCCN2C(c2ccccc2)N1c1nccs1 (stereo unspecified)	0	5.6µM	0	0	0
c1cn(-c2ncnc3ccc(-c4ccoc4)cc23)cn1	-	4.5µM	-	?	-
COc1ccccc1N1C(=O)c2ccc(C(=O)Nc3ccc(F)cc3)cc2C1=O	?	0	0	16µM	0
COc1ccc(/C=N/NC(=O)c2nc(-c3ccccc3)n(-c3ccccc3)n2)cc1	0	0	0	0	0
CCOC(=O)C1CCN(CC(C)(C)NS(=O)(=O)c2ccccc2)CC1	0	0	0	0	0
Cc1c(C=O)c2ccccc2n1CCOc1ccccc1F	0	?	?	?	?
O=C(N/N=C/c1cn(-c2ccccc2)nc1-c1cccnc1)c1ccc(F)cc1	?	2.82µM	0	3.98µM	0
COc1ccc(C(=O)Nn2c(SCC(=O)NC3CCCCC3)nc3ccccc3c2=O)cc1	?	?	0	13µM	-
COc1ccc(Cl)cc1NC(=S)NCCc1ccc(F)cc1	0	14µM	0	18µM	0
O=C(Nc1nnc(-c2ccc(Br)cc2)o1)c1cccc(N2C(=O)CCC2=O)c1	0	-	0	-	0
O=C(NC(=S)Nc1ccccc1)c1cc(-c2ccccc2)nc2ccccc12	0	0.28µM	0	4.5µM	0
COc1ccc(S(=O)(=O)N2CCCCC2)cc1NC(=O)Cc1sc(C)nc1-c1ccc(F)cc1	0	-	0	-	0
Cn1cc(/C=C(\C#N)C(=O)Nc2ncc(Cc3ccc(Cl)cc3)s2)c2ccccc21	0	2µM	0	2.5µM	0
CC1CC(NNC(=O)c2ccccc2)=Nc2ccccc2N1C (stereo unspecified)	0	1.8µM	0	5µM	0
Cc1cccc(OCCCC(=O)Nc2nccs2)c1C	?	3.2µM	0	0	0
Oc1ccc(Nc2nc(-c3ccc(O)cc3)cs2)cc1	0	0	0	0	-
COc1ccc(NC(=S)NCCc2ccc(Cl)cc2)c(OC)c1	0	4.5µM	0	11µM	0
COCCn1c(=O)[nH]c2cc(C(=O)N3CCN(c4ccccc4OC)CC3)ccc2c1=O	0	0	0	0	0
COc1cccc(OC)c1OCCCCCc1c(C)n[nH]c1C	0	?	0	0	0
O=C1C=CC(=O)N1CCCCCCN1C(=O)C=CC1=O	0	3.2µM	0	0.89µM	0
C/C(Cn1cnc([N+](=O)[O-])n1)=N\NC(=O)c1ccc(Br)cc1	0	?	0	0	0
O=C(NC(=S)Nc1ccc(S(=O)(=O)N2CCCCC2)cc1)c1ccccc1	0	8.9µM	0	?	0
COC(=O)c1ccc(C(=O)N(C)C2CCCN(Cc3ccccc3F)C2)nc1 (stereo unspecified)	0	0	0	0	0
O=C(c1cnccn1)N1CCC[C@@]2(CCN(C(c3ccccc3)c3ccccc3)C2)C1	-	0	-	0	-
COc1cc(-c2nc3ccc(C)cn3c2NCc2ccccc2)ccc1SC1CCCCC1	?	-	?	-	8.9µM
SMILES	TRPV1 agonist	RORgamma inh	TRPV1 potentiator	VP16 counter	uPA surface inh
O=C(NCC1CCCN1S(=O)(=O)c1cccs1)c1cccc(F)c1 (stereo unspecified)	0	-	0	-	0
COc1cc2c(cc1OC)C(C)N(C(=O)c1c(C)noc1C)CC2 (stereo unspecified)	0	0	0	0	5.01µM
CCN(CC)S(=O)(=O)c1ccc(C)c(N=C=S)c1	0	0	0	0	0
CCOC(=O)CSc1nc(N)c(C#N)c(-c2cccs2)c1C#N	0	0	0	0	0
Cc1ccc2oc(-c3cccc(NC(=S)NC(=O)c4cccs4)c3)nc2c1	0	0	0	0	0
COc1cccc(CNC(=S)NC2CC2)c1	0	10µM	0	0	-
COc1ccccc1OCC(=O)Nc1ccncc1	0	0	0	0	0
CCCn1c(SC(C)C(=O)N2CCOCC2)nc2ccc(Br)cc2c1=O (stereo unspecified)	83	-	0	-	0
O=C1CCCC=C1[C@H](O)c1ccc([N+](=O)[O-])cc1	-	0[10 µM]	-	0[10 µM]	-
O=C(Nc1ccc(N2CCOCC2)c(Cl)c1)c1ccc2c(c1)OCCO2	0	0.79µM	0	?	0
Oc1c(C(c2ccccc2Cl)N2CCCC2)ccc2cccnc12 (stereo unspecified)	0	1.6µM	0	0	7.9µM
CCOc1ccc(OCc2ccc(C(=O)O)o2)cc1	0	10µM	0	0[0.365 µM]	0
Cc1cccc(Nc2nc(-c3ccc(F)c(C)c3)cs2)n1	0	0	0	?	0

Screening data as filed in PubChem.
